# CCHF vOTU inh-1 – blocks the CCHF virus ovarian tumor domain protease; CCHFV vOTU protease, Pep-AMC fluorescence; inhibition, % at 11.5 µM; actives 0.55% (n = 370,000); AID 651958; note: 0% = vehicle wells with enzyme and 100% = no enzyme wells
# PfHsp40 rescue – compounds rescuing yeast from Plasmodium falciparum HSP40 toxicity; S. cerevisiae expressing PfHsp40, growth rescue, ATP luminescence; growth rescue, % at 12.5 µM; actives 0.68% (n = 340,000); AID 504582; in the data active = growth rescue above about 28%, passing the limit was not always enough;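 note: yeast W303a lacking pdr1 and pdr3 grown in galactose medium; growth measured after three days at 30 °C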
# PrPC surface inh – reduces human prion protein on the cell surface | cell surface PrPC, TR-FRET read-out | P04156 | inhibition, % at 13.8 µM | actives 0.43% (n = 370,000); in the data active = inhibition above about 24%; note: 0% = median of the test wells and 100% = reference compound wells
# Sa RN4220 lethal – S. aureus RN4220 growth inhibition; OD600, 16 h; inhibition, % (test concentration not listed); actives 0.33% (n = 330,000); AID 1259311; in the data active = inhibition above about 85%;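 note: plate controls were untreated cells for no effect and reference antibiotic for full effect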
# ugtP null kill – kills S. aureus RN4220 lacking UgtP. growth inhibition, % (test concentration not listed). actives 0.54% (n = 330,000). S. aureus RN4220 ugtP deletion, OD600 growth, 16 h; in the data active = growth inhibition above about 68%;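 note: plate controls were untreated wells for no effect and antibiotic for full effect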
# PrP 5UTR inh – inhibition of PrP 5' UTR reporter expression; cell-based PrP 5' UTR mRNA reporter, plate reader; inhibition, % (test concentration not listed); actives 0.35% (n = 340,000); in the data active = inhibition above about 52%; note: 0 = median of the neutral control wells
# CCHF vOTU inh-2 – CCHFV vOTU protease inhibition, confirmation; shares compounds with CCHF vOTU inh-1; Recombinant CCHFV vOTU, Pep-AMC fluorescence; inhibition, % at 11.5 µM; actives 17% (n = 1,900)
# * = called active by the depositor; ? = inconclusive; · = no result shown. The list is not random: actives were taken first. Their share in the collection is about 2.1%. Cut-off read from the data, not from the text of the source, unless noted: active = inhibition above about 30%; inactive = the rest.
SMILES,CCHF vOTU inh-1,PfHsp40 rescue,PrPC surface inh,Sa RN4220 lethal,ugtP null kill,PrP 5UTR inh,CCHF vOTU inh-2
CC(=NNC(=O)CNC(=O)Cc1ccccc1)c1ccc(Cl)cc1,·,·,·,2,9,·,·
CC(C)CC1NC(=O)C(CO)NC(=O)c2cc([N+](=O)[O-])cc(I)c2OCCC(C(N)=O)NC1=O (stereo not drawn),·,·,·,19,-5,·,·
Cc1cccc2c(=O)c(-c3ccc(Cl)cc3)c(NC(=O)c3ccco3)oc12,30*,0,-5,-1,-5,-17,-6
CC(C)(C)c1cc(C(=O)NN=Cc2ccc(O)cc2)n(-c2ccccc2)n1,·,·,·,6,10,·,·
O=[N+]([O-])c1ccc(O)c2ncccc12,47*,?,-36,99*,99*,-21,23
O=C(O)CN1C(=O)/C(=C\c2cn(-c3ccccc3)nc2-c2ccccc2)SC1=S,·,2,·,·,·,-23,·
COc1cccc(-c2c(C(=O)NN=CC3CC=CCC3)nnn2-c2nonc2N)c1 (stereo not drawn),·,·,·,-2,-1,·,·
CS(=O)(=O)n1nc(-c2ccc(Cl)cc2)nc1N,-12,0,2,5,5,-25,·
O=C(Cc1c[nH]c2ccccc12)Nc1ccc(Nc2cccnc2)c(-c2ccc(-c3ccccc3)cc2F)c1,30*,·,-6,·,·,·,-25
CCCCCCCCN1C(=O)[C@@H](CC(=O)NCc2ccc(C)o2)C[C@@]2(C(=O)OC)C1=C[C@H](C(C)C)O[C@@H]2C1CC1,30*,·,-2,·,·,·,27
CC(C)C[C@@]12C(=O)N(c3cccc(Br)c3)C(=O)N1C(c1ccc(Cl)cc1)C1C(=O)N(C3CCCCC3)C(=O)C12 (stereo partly drawn),·,·,·,-3,-25,·,·
CC(Cl)=CCn1c(N2CCCC2)nc2c1c(=O)[nH]c(=O)n2C,·,·,·,8,-3,·,·
COc1ccc(C(=O)c2cnc(N=CN(C)C)s2)cc1,·,·,·,5,10,·,·
S=C(Nc1ccc2nsnc2c1)N1CCCCCC1,36*,1,-11,-1,2,-33,97*
CCOc1ccc(-n2c(=S)sc3c(=O)n(-c4ccc(F)cc4)c(SCC(=O)O)nc32)cc1,34*,1,-16,4,8,-2,-5
Cc1ccc(Cn2ccc(=O)c(OCc3c(Cl)cccc3Cl)c2C)cc1,30*,0,17,0,4,-14,7
COc1cc(C=Nn2cnc3scc(-c4cccs4)c3c2=O)cc(OC)c1OC,·,·,·,-1,-1,·,·
CCOC(=O)C1=C(COC(=O)c2ccc3ccccc3c2O)NC(=O)NC1C (stereo not drawn),36*,6,5,3,-11,-4,-12
CN1CCS/C1=C/C=C1\SC(=S)N(CC(=O)O)C1=O,35*,0,-54,1,7,-19,10
Cc1cccc(Oc2cc(NC(=O)Cn3cnc([N+](=O)[O-])n3)cc([N+](=O)[O-])c2)c1,33*,0,-15,7,26,-11,-3
Cn1c(NC(=O)c2ccco2)c(-c2ccc(Cl)cc2)c(=O)c2ccccc21,3,1,9,1,-1,-13,·
CC(=O)c1ccc(N=Nc2ccc(C)cc2)cc1,-12,0,-4,-2,4,26,·
CCCCn1c(NC(=O)c2ccc(Br)o2)c(S(=O)(=O)c2ccccc2)c2nc3ccccc3nc21,60*,0,11,16,10,1,-29
CCOC(=O)C1C2COc3ccc(OC)cc3C2N2C(=O)CN(CC3CCCO3)C(=O)[C@@]12C (stereo partly drawn),·,·,·,-2,1,·,·
O=C(O)c1cccc(Cn2c(Cl)c(/C=N/NC(=O)c3ccc(O)cc3)sc2=O)c1,31*,-2,-14,·,·,-12,-4
SMILES,CCHF vOTU inh-1,PfHsp40 rescue,PrPC surface inh,Sa RN4220 lethal,ugtP null kill,PrP 5UTR inh,CCHF vOTU inh-2
CCOC(=O)c1cc(C(O)(C(F)(F)F)C(F)(F)F)c(N=CN(C)C)o1,·,·,·,6,11,·,·
N#Cc1c(N)n(-c2ccccc2N)c2nc3ccccc3nc12,65*,0,-9,9,5,-17,65*
COC(=O)c1nc(-c2ccc3c(n2)C(=O)C(N)=C(OC)C3=O)c(N)c(-c2ccc(OC)c(OC)c2O)c1C,37*,0,-1,22,13,48,106*
CCN1C(=O)[C@H]2[C@@H](c3ccc(OC)cc3)N[C@]3(CCCN(Cc4cccn4C)C3=O)[C@H]2C1=O,30*,·,3,·,·,·,-2
C=CCN(CC=C)C(=S)Nc1ccc2nsnc2c1,51*,-1,-35,5,-5,-25,87*
COC(=O)[C@]12C[C@H](CC(=O)NCc3cccc(C(F)(F)F)c3)C(=O)N(Cc3ccc(Cl)cc3Cl)C1=C[C@H](C(C)(C)C)O[C@@H]2C,32*,·,-12,·,·,·,15
Cc1ccc(C(=O)Oc2coc(CSc3ncccn3)cc2=O)cc1[N+](=O)[O-],·,·,1,·,·,·,·
CC1CN(C(C)CO)C(=O)c2cccc(NC(=O)CCC(F)(F)F)c2OC1CN(C)S(=O)(=O)c1ccc(F)cc1 (stereo not drawn),·,·,·,4,1,·,·
CC(=O)C1=C(C)OC2(O)c3ccccc3C(=O)C12O (stereo not drawn),71*,·,-2,2,13,·,-8
CC(CC(=O)Nc1ccccn1)=NNC(=O)Cc1cccc2ccccc12,·,·,·,5,7,·,·
CC(=O)N(C1=C(N2CCOCC2)C(=O)c2ccccc2C1=O)c1ccc(C(=O)O)cc1,52*,0,-41,5,-5,-1,36*
Cc1cc(NC(=O)c2ccc(S(=O)(=O)N(C)CC3CCCO3)cc2)no1 (stereo not drawn),4,0,-3,1,9,0,·
CC1=C(C(=O)N(C)C)CC(CC(=O)NC(c2ccccc2)c2ccccc2)C(=O)N1Cc1ccc(F)cc1 (stereo not drawn),34*,·,-4,·,·,·,-15
C[N+](C)(C)CCOP(=O)([O-])OCC(O)CO (stereo not drawn),·,·,·,6,0,·,·
Nc1c(O)cccc1C(=O)O,30*,0,-15,1,-2,-10,1
CC(=O)c1cccc(N(CC(=O)NC2CCCCC2)C(=O)CNC(=O)c2cccs2)c1,5,0,-4,-1,-1,-16,·
CCOC(=O)C1(Cc2cccc(Cl)c2)CCCN(C(=O)c2ccc(COC)s2)C1 (stereo not drawn),31*,2,9,·,·,-11,-4
Cc1cc(C)c(C#N)c(N2CCN(CCOc3ccc(Cl)cc3)CC2)n1,-8,0,-3,-16,-5,-23,·
O=C1C(O)=C(O)C(=O)c2ccccc21,105*,0,-9,-2,2,0,60*
CCCCCCCCN1C(=O)[C@@H](CC(=O)N2CCN(C(=O)OCC)CC2)C[C@@]2(C(=O)OC)C1=C[C@H](C(C)C)O[C@@H]2C1CC1,33*,·,1,·,·,·,17

# From PubChem
